Measurements from the supplement of paper PMC10849652.
Targets with a hit are over-represented here; the source holds about 8,800 in all. About 0.5% of all pairs of compound and target were hits.

Tests used:
Assay in all cases: log2 fold change, soluble protein after heating vs DMSO (PISA); higher = thermal stabilisation; K562 lysate, 10 uM; active = over 0.2 and 3.5 SD of the protein, either way, in both replicates (recomputed)
ibrutinib = compound: C=CC(=O)N1CCC[C@@H](n2nc(-c3ccc(Oc4ccccc4)cc3)c3c(N)ncnc32)C1 [ibrutinib]
Summary of the method: (§1)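 Thermal stability, expressed as log-two fold change relative to solvent controls, is given from duplicates. Crude K562 extract in PBS pH 7.4 with 1 mM MgCl2, at 1 mg/mL protein, was treated with 10 μM compound for 30 min and heated in aliquots for 3 min across 48°C-58°C. After pooling, adjustment to 0.5% NP-40 at 4°C and centrifugation at 21,000xg for 90 min, supernatant protein was measured by TMTpro 16plex LC-MS/MS with channel sums equalised.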

[1] = compound: CC(=O)c1cnc2ccc(-c3cc(Cl)c(O)c(Cl)c3)nc2c1N[C@H]1CC[C@H](CN(C)C)CC1
Summary of the method: as §1

ralimetinib = compound: CC(C)(C)Cn1c(N)nc2ccc(-c3[nH]c(C(C)(C)C)nc3-c3ccc(F)cc3)nc21 [ralimetinib]
Summary of the method: as §1

[2] = compound: CC(C)(O)CC(=O)NCCn1ccc2ncnc(Nc3ccc(Oc4cccc(C(F)(F)F)c4)c(Cl)c3)c21
Summary of the method: as §1

[3] = compound: CC(C)C1=C2N=C(C=C(N2N=C1)NCC3=CC=CC=C3)NCCCCCCN
Summary of the method: as §1

[4] = compound: CC1=C(C(CC(=O)N1)C2=CC=C(C=C2)C(F)(F)F)C(=O)NC3=C(C=C4C(=C3)C=NN4)F
Summary of the method: as §1

[5] = compound: CC1=C(C2=C(C=C1)C(=O)C3=CC=CC=C3N2CCCN)C
Summary of the method: as §1

[6] = compound: CC1=C(C=C(C=C1)NC(=O)C2=CC(=CC=C2)C(C)(C)C#N)NC3=CC4=C(C=C3)N=CN(C4=O)C
Summary of the method: as §1

[7] = compound: CC1=C(C=C(C=C1)NC(=O)C2=CC(=CC=C2)N(C)C)NC(=O)C3=CC=C(C=C3)O
Summary of the method: as §1

[8] = compound: CC1=CC=C(C=C1)SC2=C3C=C(SC3=CN=C2)C(=O)N
Summary of the method: as §1

Measured: log2 fold change

FDX2 (UniProt Q6P4F2)
UniProt Q6P4F2, sequence (Q6P4F2 whole entry, looked up): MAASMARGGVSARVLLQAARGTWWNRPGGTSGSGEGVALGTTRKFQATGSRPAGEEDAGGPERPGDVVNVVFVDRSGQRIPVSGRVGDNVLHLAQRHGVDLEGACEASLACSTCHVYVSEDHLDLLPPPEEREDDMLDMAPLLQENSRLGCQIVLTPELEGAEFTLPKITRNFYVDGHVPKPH
inactive: ibrutinib 0.056 | [1] -0.025 | ralimetinib -0.047 | [2] -0.194 | [3] -0.039 | [4] 0.01 | [5] -0.018 | [6] 0.015 | [7] 0.05 | [8] 0.006

FASTKD2 (UniProt Q9NYY8)
inactive: ibrutinib -0.008 | [1] -0.006 | ralimetinib -0.004 | [2] -0.039 | [3] -0.013 | [4] 0.003 | [5] -0.007 | [6] 0.034 | [7] -0.001 | [8] 0.024

ENGASE (UniProt Q8NFI3)
inactive: ibrutinib 0.019 | [1] 0.019 | ralimetinib -0.02 | [2] 0.012 | [3] -0.02 | [4] -0.002 | [5] 0.012 | [6] -0.046 | [7] 0.067 | [8] 0

EIF1 (UniProt P41567)
UniProt P41567, sequence (P41567 whole entry, looked up): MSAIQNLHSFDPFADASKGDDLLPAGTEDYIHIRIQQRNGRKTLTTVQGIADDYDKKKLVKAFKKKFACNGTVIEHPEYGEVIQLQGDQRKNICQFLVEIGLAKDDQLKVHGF
inactive: ibrutinib 0.026 | [1] 0.015 | ralimetinib -0.016 | [2] 0.011 | [3] 0 | [4] -0.114 | [5] 0.059 | [6] 0.045 | [7] -0.043 | [8] -0.037

FREM2 (UniProt Q5SZK8)
inactive: ibrutinib -0.062 | [1] 0.024 | ralimetinib -0.014 | [2] -0.042 | [3] -0.024 | [4] -0.06 | [5] -0.01 | [6] 0.079 | [7] 0.035 | [8] -0.073

DTYMK (UniProt P23919)
inactive: ibrutinib 0.027 | [1] -0.018 | ralimetinib 0.049 | [2] -0.015 | [3] 0.023 | [4] -0.035 | [5] -0.005 | [6] -0.017 | [7] 0.038 | [8] -0.002

FBLL1 (UniProt A6NHQ2)
inactive: ibrutinib -0.042 | [1] -0.031 | ralimetinib 0.029 | [2] -0.056 | [3] -0.014 | [4] 0.001 | [5] -0.121 | [6] 0.006 | [7] 0.049 | [8] -0.018

FADS3 (UniProt Q9Y5Q0)
inactive: ibrutinib 0.11 | [1] -0.02 | ralimetinib -0.123 | [2] 0.075 | [3] -0.051 | [4] 0.074 | [5] -0.49 | [6] 0.015 | [7] 0.017 | [8] -0.017

GAPVD1 isoform 6 (UniProt Q14C86)
inactive: ibrutinib 0.005 | [1] 0.003 | ralimetinib 0.031 | [2] -0.004 | [3] -0.018 | [4] 0.028 | [5] 0.008 | [6] 0.003 | [7] 0.011 | [8] 0.018

ERLIN2 (UniProt O94905)
UniProt O94905, sequence (O94905 whole entry, looked up): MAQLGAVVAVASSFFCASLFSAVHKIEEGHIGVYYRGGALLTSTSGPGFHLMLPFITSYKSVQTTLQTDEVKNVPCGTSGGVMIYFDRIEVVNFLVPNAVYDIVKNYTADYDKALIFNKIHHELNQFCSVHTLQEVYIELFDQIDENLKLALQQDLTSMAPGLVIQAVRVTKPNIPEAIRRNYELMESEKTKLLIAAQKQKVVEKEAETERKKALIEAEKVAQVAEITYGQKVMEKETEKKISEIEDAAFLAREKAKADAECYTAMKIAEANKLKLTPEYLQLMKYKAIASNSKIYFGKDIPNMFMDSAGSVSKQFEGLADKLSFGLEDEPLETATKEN
inactive: ibrutinib 0.033 | [1] -0.028 | ralimetinib 0.026 | [2] -0.023 | [3] -0.023 | [4] -0.012 | [5] -0.031 | [6] -0.016 | [7] 0.066 | [8] -0.014

GABPB1 (UniProt Q06547)
inactive: ibrutinib -0.106 | [1] -0.012 | ralimetinib 0.021 | [2] 0.014 | [3] 0 | [4] 0.013 | [5] -0.026 | [6] 0.003 | [7] 0.071 | [8] 0.024

FDFT1 (UniProt P37268)
inactive: ibrutinib -0.004 | [1] -0.014 | ralimetinib -0.014 | [2] 0.018 | [3] 0.013 | [4] -0.034 | [5] -0.028 | [6] -0.02 | [7] 0.017 | [8] 0.012

GAMT (UniProt Q14353)
inactive: ibrutinib 0.029 | [1] -0.008 | ralimetinib 0.019 | [2] 0.013 | [3] -0.041 | [4] 0.071 | [5] -0.009 | [6] -0.003 | [7] -0.003 | [8] 0.005

FAT2 (UniProt Q9NYQ8)
inactive: ibrutinib 0.01 | [1] 0.057 | ralimetinib -0.156 | [2] -0.123 | [3] -0.314 | [4] -0.019 | [6] 0.166 | [7] 0.038 | [8] -0.023

FARSB (UniProt Q9NSD9)
UniProt Q9NSD9, sequence (Q9NSD9 whole entry, looked up): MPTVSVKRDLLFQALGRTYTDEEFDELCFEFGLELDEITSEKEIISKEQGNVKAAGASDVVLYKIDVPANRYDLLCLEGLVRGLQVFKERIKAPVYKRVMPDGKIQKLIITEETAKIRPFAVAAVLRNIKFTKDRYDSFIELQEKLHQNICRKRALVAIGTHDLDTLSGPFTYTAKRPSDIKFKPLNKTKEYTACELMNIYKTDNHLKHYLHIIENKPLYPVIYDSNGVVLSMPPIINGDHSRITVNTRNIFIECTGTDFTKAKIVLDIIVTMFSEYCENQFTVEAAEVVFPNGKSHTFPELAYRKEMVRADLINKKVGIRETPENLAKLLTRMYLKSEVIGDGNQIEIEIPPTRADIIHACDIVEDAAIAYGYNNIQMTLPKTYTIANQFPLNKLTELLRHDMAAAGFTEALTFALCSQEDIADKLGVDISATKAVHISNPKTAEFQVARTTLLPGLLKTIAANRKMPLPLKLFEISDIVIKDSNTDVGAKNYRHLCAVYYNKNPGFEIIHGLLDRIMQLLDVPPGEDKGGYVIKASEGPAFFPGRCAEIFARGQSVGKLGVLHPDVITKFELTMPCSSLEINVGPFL
inactive: ibrutinib 0.021 | [1] -0.013 | ralimetinib -0.006 | [2] 0.016 | [3] 0.004 | [4] -0.023 | [5] 0.007 | [6] 0.033 | [7] 0.008 | [8] 0.03

EIF2B4 isoform 2 (UniProt Q9UI10)
UniProt Q9UI10, sequence (Q9UI10 whole entry, looked up): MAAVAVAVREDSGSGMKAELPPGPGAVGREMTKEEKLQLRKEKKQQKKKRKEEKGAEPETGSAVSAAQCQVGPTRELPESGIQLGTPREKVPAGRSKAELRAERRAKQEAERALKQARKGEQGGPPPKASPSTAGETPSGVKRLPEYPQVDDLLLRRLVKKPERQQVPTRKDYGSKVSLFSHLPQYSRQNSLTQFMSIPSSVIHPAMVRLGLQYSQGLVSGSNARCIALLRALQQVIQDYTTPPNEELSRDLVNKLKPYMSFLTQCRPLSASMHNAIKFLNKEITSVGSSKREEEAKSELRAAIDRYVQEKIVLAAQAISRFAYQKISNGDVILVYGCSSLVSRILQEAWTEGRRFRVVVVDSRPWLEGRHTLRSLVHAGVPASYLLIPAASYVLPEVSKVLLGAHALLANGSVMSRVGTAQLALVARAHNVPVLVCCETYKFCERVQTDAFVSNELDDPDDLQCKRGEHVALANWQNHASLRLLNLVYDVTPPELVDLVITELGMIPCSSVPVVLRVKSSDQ
inactive: ibrutinib 0.011 | [1] 0.011 | ralimetinib 0.009 | [2] -0.005 | [3] -0.036 | [4] -0.004 | [5] -0.036 | [6] 0.001 | [7] -0.005 | [8] 0.04

DUSP22 isoform 2 (UniProt Q9NRW4)
UniProt Q9NRW4, sequence (Q9NRW4 whole entry, looked up): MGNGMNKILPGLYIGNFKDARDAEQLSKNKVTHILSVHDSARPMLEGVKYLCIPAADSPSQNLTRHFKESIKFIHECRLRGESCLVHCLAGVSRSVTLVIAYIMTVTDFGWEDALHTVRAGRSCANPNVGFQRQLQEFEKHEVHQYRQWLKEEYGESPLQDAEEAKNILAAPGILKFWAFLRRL
inactive: ibrutinib -0.059 | [1] 0.043 | ralimetinib 0.007 | [2] 0.02 | [3] -0.092 | [4] 0.177 | [5] -0.046 | [7] 0.081 | [8] 0.007

FAM114A2 (UniProt Q9NRY5)
UniProt Q9NRY5, sequence (Q9NRY5 whole entry, looked up): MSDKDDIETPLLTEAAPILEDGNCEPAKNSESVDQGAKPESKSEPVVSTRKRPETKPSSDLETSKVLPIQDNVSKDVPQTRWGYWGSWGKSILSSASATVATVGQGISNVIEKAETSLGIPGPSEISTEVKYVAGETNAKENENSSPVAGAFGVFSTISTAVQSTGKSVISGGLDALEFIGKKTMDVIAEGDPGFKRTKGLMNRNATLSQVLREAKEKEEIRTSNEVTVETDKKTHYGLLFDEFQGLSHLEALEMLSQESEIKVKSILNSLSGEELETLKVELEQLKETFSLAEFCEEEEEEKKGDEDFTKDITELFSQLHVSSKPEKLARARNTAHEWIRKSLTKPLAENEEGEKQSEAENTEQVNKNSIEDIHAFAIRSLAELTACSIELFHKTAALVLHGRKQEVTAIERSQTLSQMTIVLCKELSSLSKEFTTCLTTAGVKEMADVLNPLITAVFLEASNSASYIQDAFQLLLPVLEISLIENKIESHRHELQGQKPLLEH
inactive: ibrutinib -0.016 | [1] -0.061 | ralimetinib -0.036 | [2] -0.11 | [3] 0.057 | [4] 0.171 | [5] 0.06 | [6] -0.069 | [7] 0.005 | [8] 0.012

ENSA isoform 3 (UniProt O43768)
UniProt O43768, sequence (O43768 whole entry, looked up): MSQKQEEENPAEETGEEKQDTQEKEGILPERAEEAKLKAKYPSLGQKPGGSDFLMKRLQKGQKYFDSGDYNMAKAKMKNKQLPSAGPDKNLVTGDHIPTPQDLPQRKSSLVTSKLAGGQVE
inactive: ibrutinib 0.042 | [1] 0.015 | ralimetinib -0.019 | [2] 0.02 | [3] -0.013 | [4] -0.016 | [5] 0.039 | [6] -0.042 | [7] -0.057 | [8] -0.01

EHHADH (UniProt Q08426)
UniProt Q08426, sequence (Q08426 whole entry, looked up): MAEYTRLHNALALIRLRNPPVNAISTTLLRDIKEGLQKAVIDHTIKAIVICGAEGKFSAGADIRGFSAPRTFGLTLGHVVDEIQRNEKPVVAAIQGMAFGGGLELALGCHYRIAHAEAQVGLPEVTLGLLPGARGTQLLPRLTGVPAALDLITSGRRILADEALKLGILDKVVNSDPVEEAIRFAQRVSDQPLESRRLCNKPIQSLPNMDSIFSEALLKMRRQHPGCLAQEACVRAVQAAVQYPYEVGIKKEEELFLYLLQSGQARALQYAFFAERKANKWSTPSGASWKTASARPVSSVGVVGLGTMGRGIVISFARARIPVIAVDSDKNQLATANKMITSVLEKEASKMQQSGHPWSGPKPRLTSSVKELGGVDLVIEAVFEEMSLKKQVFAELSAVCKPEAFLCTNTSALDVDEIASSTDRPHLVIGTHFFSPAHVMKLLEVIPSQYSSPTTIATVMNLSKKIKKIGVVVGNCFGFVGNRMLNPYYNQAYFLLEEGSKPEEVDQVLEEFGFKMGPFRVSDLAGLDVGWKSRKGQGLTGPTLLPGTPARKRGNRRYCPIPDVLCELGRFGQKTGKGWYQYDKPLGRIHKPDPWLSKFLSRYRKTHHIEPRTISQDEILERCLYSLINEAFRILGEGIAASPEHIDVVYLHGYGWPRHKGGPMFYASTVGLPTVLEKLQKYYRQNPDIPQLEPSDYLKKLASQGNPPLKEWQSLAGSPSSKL
inactive: ibrutinib 0.059 | [1] -0.023 | ralimetinib 0.021 | [2] -0.084 | [3] -0.016 | [4] -0.003 | [5] 0.128 | [6] -0.027 | [7] 0.031 | [8] 0.008

EEF1A1, A0A087WVQ9
inactive: ibrutinib 0.085 | [1] 0.019 | ralimetinib -0.006 | [2] 0.019 | [3] -0.007 | [4] 0.091 | [5] 0 | [6] -0.023 | [7] -0.006 | [8] 0.004

FAM98A (UniProt Q8NCA5)
UniProt Q8NCA5, sequence (Q8NCA5 whole entry, looked up): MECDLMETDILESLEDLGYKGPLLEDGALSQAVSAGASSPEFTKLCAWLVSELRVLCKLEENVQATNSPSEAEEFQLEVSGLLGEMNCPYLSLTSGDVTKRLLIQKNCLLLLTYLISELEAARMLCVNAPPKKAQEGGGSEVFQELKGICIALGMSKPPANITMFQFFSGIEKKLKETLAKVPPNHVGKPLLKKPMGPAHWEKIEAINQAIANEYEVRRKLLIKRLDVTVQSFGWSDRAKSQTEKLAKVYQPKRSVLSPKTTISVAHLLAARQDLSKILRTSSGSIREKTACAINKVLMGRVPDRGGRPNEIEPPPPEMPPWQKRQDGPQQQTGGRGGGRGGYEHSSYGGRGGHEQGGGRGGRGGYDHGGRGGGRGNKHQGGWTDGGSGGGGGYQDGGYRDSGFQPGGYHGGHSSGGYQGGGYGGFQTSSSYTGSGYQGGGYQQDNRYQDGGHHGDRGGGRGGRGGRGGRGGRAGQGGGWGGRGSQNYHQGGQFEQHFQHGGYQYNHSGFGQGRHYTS
inactive: ibrutinib -0.033 | [1] -0.019 | ralimetinib 0.046 | [2] 0.008 | [3] 0.014 | [4] 0.04 | [5] -0.045 | [6] 0.008 | [7] 0.035 | [8] 0.029

FAM118B (UniProt Q9BPY3)
UniProt Q9BPY3, sequence (Q9BPY3 whole entry, looked up): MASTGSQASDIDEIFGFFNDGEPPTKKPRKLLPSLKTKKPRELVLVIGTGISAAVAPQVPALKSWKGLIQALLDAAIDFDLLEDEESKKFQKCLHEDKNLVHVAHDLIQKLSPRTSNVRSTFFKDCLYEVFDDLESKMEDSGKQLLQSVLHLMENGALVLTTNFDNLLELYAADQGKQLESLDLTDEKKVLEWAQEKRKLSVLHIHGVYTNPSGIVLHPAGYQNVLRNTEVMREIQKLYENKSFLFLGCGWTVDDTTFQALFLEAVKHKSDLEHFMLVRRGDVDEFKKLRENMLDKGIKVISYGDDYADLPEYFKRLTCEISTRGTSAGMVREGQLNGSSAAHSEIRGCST
inactive: ibrutinib 0.066 | [1] -0.016 | ralimetinib 0.015 | [2] -0.019 | [3] 0.023 | [4] -0.01 | [5] 0.012 | [6] -0.012 | [7] 0.03 | [8] 0.008

DYNC1I2 isoform 5 (UniProt Q13409)
UniProt Q13409, sequence (Q13409 whole entry, looked up): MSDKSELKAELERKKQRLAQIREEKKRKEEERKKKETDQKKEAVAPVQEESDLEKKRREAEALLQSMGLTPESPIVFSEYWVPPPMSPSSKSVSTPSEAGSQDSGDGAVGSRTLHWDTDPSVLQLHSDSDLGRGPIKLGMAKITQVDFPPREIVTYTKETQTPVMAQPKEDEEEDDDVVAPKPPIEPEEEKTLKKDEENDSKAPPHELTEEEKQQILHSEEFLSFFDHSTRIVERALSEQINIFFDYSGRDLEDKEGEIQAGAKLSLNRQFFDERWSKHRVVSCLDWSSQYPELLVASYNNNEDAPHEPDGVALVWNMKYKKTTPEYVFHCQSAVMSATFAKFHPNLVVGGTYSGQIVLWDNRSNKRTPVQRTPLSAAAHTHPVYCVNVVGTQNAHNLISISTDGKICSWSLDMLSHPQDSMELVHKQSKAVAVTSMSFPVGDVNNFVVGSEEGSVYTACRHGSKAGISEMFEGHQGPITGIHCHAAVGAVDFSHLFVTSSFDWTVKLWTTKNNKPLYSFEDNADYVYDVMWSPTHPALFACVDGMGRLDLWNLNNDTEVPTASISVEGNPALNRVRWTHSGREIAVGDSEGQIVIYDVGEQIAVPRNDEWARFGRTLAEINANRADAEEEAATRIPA
inactive: ibrutinib 0.022 | [1] -0.021 | ralimetinib 0 | [2] -0.014 | [3] 0.004 | [4] 0.012 | [5] -0.007 | [6] -0.012 | [7] 0.008 | [8] -0.003

ERI1 (UniProt Q8IV48)
inactive: ibrutinib -0.037 | [1] 0.022 | ralimetinib -0.035 | [2] 0.085 | [3] 0.084 | [4] -0.05 | [5] 0 | [6] -0.033 | [7] 0.411 | [8] 0.012
